Calls of active or inactive are those of the source.
Key:
[1] = E. coli DRC41 culture turbidity changes, primary screen, E. coli filamentation inducer project, strain DRC41, OD650, 48 h (AID 1152);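 note: E. coli MC1000 strain DRC41 lacking acrAB efflux pump and sulA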; details: E. coli DRC41 (acrAB sulA), higher = more signal, called active from +8 up or from −8 down
[2] = small-molecule binders of probe aLefty1, primary screen, biochemical, small-molecule microarray, 635/667 nm fluorescence (AID 1153); details: higher = more signal;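 note: score merges spot fluorescence with signal-to-noise ratio from the scanned slide images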
[3] = PSAC antagonists in infected red cells, primary screen, cell-based, P. falciparum Indochina, OD700, 1 h (AID 1154); details: P. falciparum Indochina infected RBC osmotic lysis, higher = more signal, called active from +8 up or from −8 down
[4] = PSAC antagonists in infected red cells, primary screen, cell-based, P. falciparum Indochina, OD700, 2 h (AID 1155);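 note: lysis reports solute entry through the parasite surface anion channel PSAC; channel blockers reduce lysis of infected cells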; details: P. falciparum Indochina infected erythrocytes, osmotic lysis OD700; higher = more signal, called active from +8 up or from −8 down
[5] = osmotic lysis modulators in infected erythrocytes, primary screen, PSAC antagonist project, cell-based, P. falciparum Indochina, OD700, 3 h (AID 1156); details: higher = more signal, called active from +8 up or from −8 down
[6] = PSAC antagonists in infected red cells, primary screen, cell-based, P. falciparum Indochina, OD700, 18 h (AID 1157); details: P. falciparum Indochina infected erythrocytes, osmotic lysis OD700, 18 h; higher = more signal, called active from +8 up or from −8 down
[7] = modulators of S6 phosphorylation in cells, primary screen, cell-based, A549, cytoblot, luminescence, serum-stimulated (AID 1158); details: A549 phospho-S6 cytoblot, 5 h, higher = more signal;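 note: serum-stimulated A549 lung adenocarcinoma cells; signal is phosphorylated S6 detected by cytoblot immunostaining with HRP secondary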
[8] = biological target: NADPH oxidase 2 (Homo sapiens) (UniProt P04839); assay: NOX2-dependent H2O2 signal modulators, primary screen, NOX inhibitor project, cell-based, HEK293-NOX2, PMA-stimulated, Amplex Red fluorescence (AID 1159); details: 45 min, higher = more signal, called active from +8 up or from −8 down; note: test concentration not given here
Sequence of NADPH oxidase 2 (Homo sapiens) (P04839 whole entry, looked up): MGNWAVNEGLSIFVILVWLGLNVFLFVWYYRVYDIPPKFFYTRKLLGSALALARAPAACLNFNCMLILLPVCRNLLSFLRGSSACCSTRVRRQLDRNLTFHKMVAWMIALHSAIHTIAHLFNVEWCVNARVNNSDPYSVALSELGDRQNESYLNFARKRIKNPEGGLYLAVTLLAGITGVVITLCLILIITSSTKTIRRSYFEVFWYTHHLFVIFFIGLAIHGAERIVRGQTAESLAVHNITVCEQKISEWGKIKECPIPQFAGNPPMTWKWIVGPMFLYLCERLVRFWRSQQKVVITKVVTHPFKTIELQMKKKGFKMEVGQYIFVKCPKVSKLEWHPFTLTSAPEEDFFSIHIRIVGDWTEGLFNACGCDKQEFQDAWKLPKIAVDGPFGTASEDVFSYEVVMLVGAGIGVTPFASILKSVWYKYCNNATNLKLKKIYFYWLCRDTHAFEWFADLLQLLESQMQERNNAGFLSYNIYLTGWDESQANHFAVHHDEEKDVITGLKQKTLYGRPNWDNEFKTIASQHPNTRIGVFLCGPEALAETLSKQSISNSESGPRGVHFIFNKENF

[9] = biological target: NADPH oxidase 4 (Homo sapiens) (UniProt Q9NPH5); assay: NOX4-dependent H2O2 signal modulators, primary screen, NOX inhibitor project, cell-based, HEK293-NOX4, tetracycline-induced, Amplex Red fluorescence (AID 1160); details: 45 min, higher = more signal, called active from +8 up or from −8 down
Sequence of NADPH oxidase 4 (Homo sapiens) (Q9NPH5 whole entry, looked up): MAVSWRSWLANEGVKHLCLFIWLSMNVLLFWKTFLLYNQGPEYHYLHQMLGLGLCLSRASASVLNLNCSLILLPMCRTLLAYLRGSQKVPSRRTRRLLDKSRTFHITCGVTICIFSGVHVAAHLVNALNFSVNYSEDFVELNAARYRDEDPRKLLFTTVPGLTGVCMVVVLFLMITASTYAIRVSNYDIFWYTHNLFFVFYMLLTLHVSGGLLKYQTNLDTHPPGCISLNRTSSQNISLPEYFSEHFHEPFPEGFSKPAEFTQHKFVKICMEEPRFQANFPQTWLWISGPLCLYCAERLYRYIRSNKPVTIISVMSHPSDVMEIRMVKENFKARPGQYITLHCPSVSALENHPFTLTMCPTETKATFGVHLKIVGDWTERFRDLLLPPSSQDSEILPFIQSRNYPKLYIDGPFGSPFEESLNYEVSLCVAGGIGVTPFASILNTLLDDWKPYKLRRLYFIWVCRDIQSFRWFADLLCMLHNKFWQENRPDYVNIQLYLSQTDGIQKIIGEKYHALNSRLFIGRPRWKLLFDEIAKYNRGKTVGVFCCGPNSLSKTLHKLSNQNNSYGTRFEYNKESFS

[10] = biological target: NADPH oxidase 5 (Homo sapiens) (UniProt Q96PH1); assay: NOX5-dependent H2O2 signal modulators, primary screen, NOX inhibitor project, cell-based, HEK293-NOX5, Amplex Red fluorescence (AID 1161); details: HEK293-NOX5, ionomycin, 45 min, higher = more signal
Sequence of NADPH oxidase 5 (Homo sapiens) (Q96PH1 whole entry, looked up): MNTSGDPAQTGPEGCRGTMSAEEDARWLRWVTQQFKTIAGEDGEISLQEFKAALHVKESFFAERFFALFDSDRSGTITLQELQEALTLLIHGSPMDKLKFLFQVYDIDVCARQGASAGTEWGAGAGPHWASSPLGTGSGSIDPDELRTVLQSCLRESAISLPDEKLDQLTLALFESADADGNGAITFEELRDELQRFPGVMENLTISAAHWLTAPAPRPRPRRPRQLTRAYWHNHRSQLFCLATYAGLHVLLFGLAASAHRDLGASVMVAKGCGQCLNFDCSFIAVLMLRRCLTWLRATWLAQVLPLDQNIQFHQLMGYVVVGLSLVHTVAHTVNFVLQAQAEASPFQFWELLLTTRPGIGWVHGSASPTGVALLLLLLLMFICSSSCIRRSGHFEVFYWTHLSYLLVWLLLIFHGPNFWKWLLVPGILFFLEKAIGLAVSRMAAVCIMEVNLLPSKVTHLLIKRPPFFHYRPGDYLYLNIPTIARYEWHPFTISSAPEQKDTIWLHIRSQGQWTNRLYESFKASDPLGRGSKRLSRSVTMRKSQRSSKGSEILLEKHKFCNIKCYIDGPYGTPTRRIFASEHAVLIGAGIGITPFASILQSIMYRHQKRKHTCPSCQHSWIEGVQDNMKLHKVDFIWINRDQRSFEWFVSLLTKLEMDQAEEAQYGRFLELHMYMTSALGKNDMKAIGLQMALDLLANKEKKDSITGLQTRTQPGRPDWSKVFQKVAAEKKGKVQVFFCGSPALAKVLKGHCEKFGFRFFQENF

| Compound | z-score [1] | composite z-score [2] | z-score [3] | z-score [4] | z-score [5] | z-score [6] | z-score [7] | z-score [8] | z-score [9] | z-score [10] |
| --- | --- | --- | --- | --- | --- | --- | --- | --- | --- | --- |
| COC(=O)[C@@]1(Cc2ccc(OC)cc2)[C@H]2c3cc(C(=O)N4CCCC4)n(CCO)c3C[C@H]2CN1C(=O)c1ccccc1 | -1.72 (inactive) | 0.399 | 2.85 (inactive) | 0.766 (inactive) | 1.66 (inactive) | 0.815 (inactive) | 0.604 | -0.0722 (inactive) | -2.96 (inactive) | -4.86 |
| C=CC[C@@]1(C(=O)NCCCOC)N=C(c2ccc(OCCCO)cc2)O[C@@H]1c1ccccc1 | 1.3 (inactive) | 0.611 | 21.7 (active) | 7.55 (inactive) | 1.32 (inactive) | 0.406 (inactive) | 1.54 | -0.393 (inactive) | 0.523 (inactive) | 0.754 |
| CCOC(=O)C[C@H]1[C@H](OC(=O)c2ccc(C(=O)c3ccccc3)cc2)[C@@H](NC(=O)c2ccc(-c3ccccc3)cc2)c2cc(OCCCO)ccc2N1C(=O)Cc1ccc(OC)cc1 | 0.548 (inactive) | 0.344 | 11.8 (active) | 1.62 (inactive) | -0.455 (inactive) | 0.429 (inactive) | 0.53 | -0.44 (inactive) | 0.397 (inactive) | 0.501 |
| O=C1C2C=CC(C(O)c3cccc(O)c3)N(Nc3ccc([N+](=O)[O-])cc3)C2C(=O)N1c1ccccc1 (stereo not given) | -0.367 (inactive) | 0.0361 | 23.8 (active) | 5.34 (inactive) | 3.57 (inactive) | 1.22 (inactive) | -0.609 | -2.1 (inactive) | -4.41 (inactive) | -4.26 |
| COC(=O)C1=CC(CCCO)=CC(c2ccc(CN3CCCC3)cc2)N(Cc2cccc(OC(F)(F)F)c2)C=C1C(=O)OC (stereo not given) | -0.418 (inactive) | 0.241 | 0.119 (inactive) | -0.984 (inactive) | 0.456 (inactive) | -2.27 (inactive) | 1.38 | 0.439 (inactive) | -0.351 (inactive) | 0.628 |
| CCOC(=O)C[C@H]1[C@H](OC(=O)c2cc3ccccc3oc2=O)[C@@H](NC(=O)CC(C)C)c2cc(OCCCO)ccc2N1C(=O)c1ccc2ccccc2n1 | -0.618 (inactive) | -0.0061 | 9.02 (active) | 1.25 (inactive) | 0.609 (inactive) | 0.647 (inactive) | -0.679 | 1.01 (inactive) | 1.23 (inactive) | 0.7 |
| COc1cc(C(O)C2C=CC3C(=O)N(C)C(=O)C3N2Nc2ccccc2)cc(OC)c1OC (stereo not given) | -0.283 (inactive) | 0.923 | 1.28 (inactive) | 1.01 (inactive) | 0.508 (inactive) | 1.07 (inactive) | -0.802 | -1.41 (inactive) | -2.12 (inactive) | -2.14 |
| NC(=O)NCC#Cc1ccc2c(c1)[C@]1(C(=O)N2)[C@H](c2ccccc2OCCO)N2[C@H](c3ccccc3)[C@H](c3ccccc3)OC(=O)[C@H]2[C@@H]1C(=O)O | 0.851 (inactive) | -0.278 | 1.07 (inactive) | -0.525 (inactive) | -1.78 (inactive) | 0.0482 (inactive) | 0.171 | 2.78 (inactive) | 0.517 (inactive) | -0.123 |
| CCC1=C2CN(Cc3ccccc3)[C@@H](C(=O)Cc3ccccc3)C2C=CCC1 (stereo not given in full) | 0.806 (inactive) | -0.0984 | 0.26 (inactive) | -1.13 (inactive) | 0.564 (inactive) | -2 (inactive) | 0.492 | -1.12 (inactive) | -1.42 (inactive) | -0.123 |
| CC(C)[Si]1(C(C)C)OCc2cc(C3CC3)nc(-c3ccc(Oc4ccccc4)cc3)c21 | -0.367 (inactive) | -0.284 | 2.58 (inactive) | 1.8 (inactive) | 0.508 (inactive) | 1.29 (inactive) | -0.389 | 1.11 (inactive) | 0.344 (inactive) | 0.322 |
| COc1cccc(C)c1NC(=O)O[C@H]1[C@H](OC(=O)Nc2ccc3c(c2)OCO3)[C@@H](OC(=O)Nc2ccc3c(c2)OCO3)[C@@H](OC)O[C@@H]1CO | 0.132 (inactive) | -0.165 | 5.81 (inactive) | 1.26 (inactive) | 0.579 (inactive) | 0.349 (inactive) | -0.227 | -1.21 (inactive) | -0.747 (inactive) | -1.67 |
| COCCOC(=O)N1C(=O)[C@@]2(c3cc(C#CCCO)ccc31)[C@H](C(=O)Nc1nc3ccccc3s1)[C@H]1C(=O)O[C@H](c3ccccc3)[C@H](c3ccccc3)N1[C@@H]2c1ccc(O)cc1 | 0.0106 (inactive) | 0.126 | 1.41 (inactive) | 0.523 (inactive) | 1 (inactive) | 0.417 (inactive) | 0.0869 | 1.43 (inactive) | 0.0581 (inactive) | 0.329 |
| CCCC=C(CCC)[C@@H](NC(=O)c1cccs1)c1ccc(C(=O)OC)cc1 | -1.24 (inactive) | 0.911 | -1.3 (inactive) | -0.864 (inactive) | -1.72 (inactive) | -1.27 (inactive) | 1.28 | 0.0754 (inactive) | 1.74 (inactive) | 2.06 |
| C=CCC(OC(C)=O)[C@@H]1[C@@H](N(Cc2ccc(-c3cccc(C(F)(F)F)c3)o2)C(=O)Cc2ccc(OC)cc2)c2cc(OCCCO)ccc2N1C(=O)c1ccc(-c2ccccc2)cc1 (stereo not given in full) | -1.12 (inactive) | 0.235 | 0.922 (inactive) | -0.393 (inactive) | 1.81 (inactive) | 0.0651 (inactive) | -0.199 | -1.2 (inactive) | -1.15 (inactive) | -1.35 |
| COc1ccc([Si](C)(C)[C@@H]2[C@@H](CC(=O)N3Cc4ccccc4C[C@H]3CO)O[C@]3(C(=O)N(Cc4ccc(N5C(=O)c6cccc7cccc5c67)cc4)c4ccccc43)[C@H]2C)cc1 | -0.967 (inactive) | 0.0391 | 3.62 (inactive) | 1.49 (inactive) | -0.149 (inactive) | 0.694 (inactive) | -0.297 | 0.878 (inactive) | 0.929 (inactive) | 2.03 |
| COc1ccc([Si](C)(C)[C@H]2[C@H](CC(=O)N3Cc4ccccc4C[C@H]3CO)O[C@@]3(C(=O)N(Cc4ccc(N5CCOC5=O)cc4)c4ccccc43)[C@@H]2C)cc1 | -0.742 (inactive) | -0.0611 | 8.34 (active) | 1.85 (inactive) | 0.863 (inactive) | 0.82 (inactive) | 0.718 | -0.659 (inactive) | 0.611 (inactive) | -0.344 |
| COC(=O)[C@@]1(Cc2ccc(F)cc2)[C@H]2c3cc(C(=O)N4CCCC4)n(CCc4c[nH]c5ccccc45)c3C[C@H]2CN1C(=O)c1ccccc1 | -2.35 (inactive) | 1.04 | 2.02 (inactive) | 0.946 (inactive) | 0.805 (inactive) | 1.06 (inactive) | -0.142 | 0.515 (inactive) | 0.988 (inactive) | 1.9 |
| CCCC[C@@H](O)C1=C(COc2ccccc2)C[C@H]2C(=O)N(Cc3ccccc3)C(=O)[C@H]2[C@H]1CO | 0.232 (inactive) | -0.0564 | 13.9 (active) | 1.59 (inactive) | -1.11 (inactive) | 0.967 (inactive) | -0.326 | -0.77 (inactive) | -0.286 (inactive) | -0.695 |
| O=C1C2C=CC(C(O)c3ccco3)N(Nc3ccccc3F)C2C(=O)N1c1ccccc1 (stereo not given) | -1.72 (inactive) | 0.361 | 0.188 (inactive) | 1.05 (inactive) | -0.197 (inactive) | 0.975 (inactive) | -0.754 | -0.73 (inactive) | 0.251 (inactive) | -1.64 |
| [N-]=[N+]=NCc1ccccc1[C@H]1OC(c2ccc(OCCCO)cc2)=N[C@@]1(Cc1ccccc1N=[N+]=[N-])C(=O)NCC(O)CO (stereo not given in full) | -0.502 (inactive) | 0.54 | 27.6 (active) | 21 (active) | 1.37 (inactive) | 2.09 (inactive) | -0.48 | -3.08 (inactive) | -0.592 (inactive) | -1.71 |
| C[N+](C)(C)CCCC[C@@H]1NC(=O)[C@@H]2C[C@H](C(=O)NCCCCCCN)[C@H](c3cccc(OCCO)c3)N2C1=O | 0.0598 (inactive) | 2.07 | 2.07 (inactive) | 0.679 (inactive) | 0.837 (inactive) | 0.229 (inactive) | 0.38 | 0.827 (inactive) | 0.0305 (inactive) | 0.559 |
| Cc1ccc(C(C)CC(O)C2C=CC3C(=O)N(c4ccccc4)C(=O)C3N2Nc2ccccc2)o1 (stereo not given) | -1.13 (inactive) | 0.738 | 4.07 (inactive) | 1 (inactive) | -0.0498 (inactive) | -0.374 (inactive) | 2.07 | -3.07 (inactive) | -5.71 (inactive) | -4.91 |
| COCCOC(=O)N1C(=O)[C@@]2(c3cc(C#CC4(O)CCCCCC4)ccc31)[C@H](C(=O)Nc1nc3ccccc3s1)[C@H]1C(=O)O[C@H](c3ccccc3)[C@H](c3ccccc3)N1[C@@H]2c1ccc(O)cc1 | 0.0662 (inactive) | 0.219 | 0.4 (inactive) | 0.925 (inactive) | -0.186 (inactive) | 1.47 (inactive) | -0.335 | 1.01 (inactive) | 0.286 (inactive) | 0.785 |
| COCCOC(=O)N1C(=O)[C@@]2(c3cc(C#CC4(O)CCCCCC4)ccc31)[C@H](C(=O)N1CCc3cc(OC)c(OC)cc3C1)[C@H]1C(=O)O[C@H](c3ccccc3)[C@H](c3ccccc3)N1[C@@H]2c1ccc(OCCO)cc1 | -0.073 (inactive) | -0.469 | 7.39 (inactive) | 2.64 (inactive) | 1.41 (inactive) | 1.64 (inactive) | 0.272 | 1.6 (inactive) | 0.614 (inactive) | 1.74 |
| O[C@@H](Cc1ccccc1)[C@@H](/C=C/C1CC1)N(CC#Cc1ccccc1)Cc1ccccc1Br | 0.241 (inactive) | 0.187 | 2.05 (inactive) | 1.37 (inactive) | 0.108 (inactive) | 0.475 (inactive) | 0.131 | -0.612 (inactive) | 0.221 (inactive) | -0.586 |
| N#Cc1ccc(NN2C(C(O)c3ccc(Br)cc3)C=CC3C(=O)N(c4ccccc4)C(=O)C32)cc1 (stereo not given) | -0.922 (inactive) | 0.57 | 14.8 (active) | 2.9 (inactive) | 0.419 (inactive) | -0.348 (inactive) | 0.717 | -2.6 (inactive) | -4.29 (inactive) | -3.45 |
